Assay outcomes: PubChem, National Center for Advancing Translational Sciences (NCATS)
Sampled rows, rich in hits. Any-hit rate of the full collection: about 7.6%.
KCNH2 3.1 inh – blocks the human KCNH2 3.1 channel isoform; AID 720553; activity change, % (tested at about 1.8 µM); 0.95% of 340,000 active; U2OS KCNH2 3.1, thallium flux FluxOr; hits give low values;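 active = maximum activity change below -70%; inconclusive = maximum activity change from -70% to -50%; inactive = maximum activity change above -50%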;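 also: thallium influx rate constant from kinetic fluorescence after stimulation buffer; % is scaled to controls: 0 for no effect and ±100 for the full control effect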
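Channel expression came from 3.1 mutant virus (1.77 x 10^8 /mL) applied to suspended U2OS cells for 4 h. Flux was tracked with FluxOr dye plus Red40 quencher, and kinetic rate constants normalized to controls.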
hERG WT inh – inhibitors of human wildtype KCNH2 potassium channel; Q12809; U2OS, BacMam KCNH2, thallium flux FluxOr; hits give low values; activity change, % at 1.84 µM; 0.37% of 340,000 active;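 active = maximum activity change below -70%; inconclusive = maximum activity change between -70% and -50%; inactive = maximum activity change above -50%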; also: % is scaled to controls: 0 for no effect and ±100 for the full control effect
Target sequence (Q12809 whole entry, looked up): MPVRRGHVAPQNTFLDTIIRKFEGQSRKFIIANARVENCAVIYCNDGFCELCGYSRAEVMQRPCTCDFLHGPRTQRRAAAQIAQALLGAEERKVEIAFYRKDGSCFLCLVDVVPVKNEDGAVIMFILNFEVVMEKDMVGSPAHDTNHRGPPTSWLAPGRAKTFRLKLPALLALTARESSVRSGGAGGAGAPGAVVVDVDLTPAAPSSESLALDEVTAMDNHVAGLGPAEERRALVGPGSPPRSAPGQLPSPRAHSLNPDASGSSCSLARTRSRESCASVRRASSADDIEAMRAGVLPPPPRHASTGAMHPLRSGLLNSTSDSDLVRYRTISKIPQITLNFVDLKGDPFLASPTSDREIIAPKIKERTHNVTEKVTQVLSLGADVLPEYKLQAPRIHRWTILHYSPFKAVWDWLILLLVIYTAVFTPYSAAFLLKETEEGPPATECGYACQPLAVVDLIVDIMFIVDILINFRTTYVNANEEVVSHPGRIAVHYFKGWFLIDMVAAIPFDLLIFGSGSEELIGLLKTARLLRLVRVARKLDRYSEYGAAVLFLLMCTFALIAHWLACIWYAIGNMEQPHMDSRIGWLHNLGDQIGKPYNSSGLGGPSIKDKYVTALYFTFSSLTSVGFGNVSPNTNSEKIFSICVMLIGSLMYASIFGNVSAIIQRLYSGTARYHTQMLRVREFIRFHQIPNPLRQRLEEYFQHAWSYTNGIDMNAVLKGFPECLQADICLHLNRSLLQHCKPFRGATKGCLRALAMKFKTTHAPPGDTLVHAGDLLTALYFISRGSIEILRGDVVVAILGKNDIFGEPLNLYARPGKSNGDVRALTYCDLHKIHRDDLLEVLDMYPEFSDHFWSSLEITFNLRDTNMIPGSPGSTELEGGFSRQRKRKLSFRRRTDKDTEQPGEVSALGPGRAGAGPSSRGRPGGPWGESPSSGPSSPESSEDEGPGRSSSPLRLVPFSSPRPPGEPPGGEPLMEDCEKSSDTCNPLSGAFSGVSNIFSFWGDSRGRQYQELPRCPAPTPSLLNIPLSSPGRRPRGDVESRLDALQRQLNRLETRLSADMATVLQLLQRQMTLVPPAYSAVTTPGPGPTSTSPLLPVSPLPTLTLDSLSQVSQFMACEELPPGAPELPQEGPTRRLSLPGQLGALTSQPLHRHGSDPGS
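U2OS cells transduced with wild-type KCNH2 virus are loaded with FluxOr dye for 45 min, and thallium flux is measured in kinetic reads before and after stimulation buffer. Rate constants are normalized to DMSO controls.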
KB-V1 cytotox – kills drug-selected multidrug resistant KB-V1 cells; KB-V1 MDR cells viability, CellTiter-Glo, 72 h; Potency, µM (doses to about 46.1 µM), most hits filed as cytotoxic; 3.4% of 400,000 active; also: potency is read from the fitted curve at half-maximal effect; % is scaled to controls: 0 for no effect and ±100 for the full control effect; nearly all actives have a fitted effect of over 60% in size
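Cells of the MDR subline KB-V1 are plated, dosed with compound at multiple concentrations, and incubated 72 h at 37 degrees C; CellTiter-Glo is then added and luminescence read after 10 min.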
MCF10A rerep – DNA re-replication induction in MCF 10a cells | MCF 10A DNA re-replication, Hoechst nuclear intensity, 48 h | Potency, µM (highest dose often 46.1 µM), without a hit: at the highest dose activity, positive = re-replication, usual class: activators | 2.9% of 350,000 active | AID 624296; also: potency is read from the fitted curve at half-maximal effect; % of control where 0% means no effect; nearly all actives have a fitted effect of over 50% in size
SW480 rereplic – inducers of DNA re-replication in SW480 colon cancer cells; 1.8% of 340,000 active; SW480 DNA re-replication, Hoechst DNA content imaging, 48 h; Potency, µM (highest dose often 46.1 µM), without a hit: at the top dose re-replication activation, most hits filed as activators; also: potency is read from the fitted curve at half-maximal effect; % of control where 0% means no effect; nearly all actives have a fitted effect of over 55% in size
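Per well, 250 cells were exposed to pinned compound for 48 hr. Nuclear DNA was visualised with Hoechst (40 min, 37 C) and total object intensity recorded by fluorescence scanning.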
KB-3-1 tox – kills parental KB-3-1 adenocarcinoma cells; Potency, µM (highest dose often 46.1 µM), usual class: cytotoxic; 1.4% of 400,000 active; KB-3-1 viability, CellTiter-Glo ATP luminescence, 72 h; AID 1347075; also: potency is read from the fitted curve at half-maximal effect; % is scaled to controls: 0 for no effect and ±100 for the full control effect; nearly all actives have a fitted effect of over 60% in size
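KB-3-1 cells, DMEM (no phenol red) + 10% FBS; compound by pin transfer, 72 h, 37 °C. Readout: CellTiter-Glo luminescence after 10 min. Data normalized, curve-fitted.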
Active calls of the source: *; i = inactive; ? = inconclusive; / = no result given. Unless noted, calls follow the shape of the dose curve; as a rule, active = well fitted curve in the direction sought with a large enough effect; inconclusive = small, poorly fitted or top-dose-only effect, or another doubt; inactive = no such curve, though single readings can be large; an effect the other way counts as inactive or inconclusive.

SMILES	KCNH2 3.1 inh	hERG WT inh	KB-V1 cytotox	MCF10A rerep	SW480 rereplic	KB-3-1 tox
CCn1c2ccccc2c2cc(NC(=O)c3ccc(Br)o3)ccc21	-6	-3	i	?	0%	i
CCOc1cc(C)c(C(C)C)cc1S(=O)(=O)n1ccnc1CC	/	/	i	/	/	i
COc1ccc(C2=Nn3c(nnc3-c3ccccc3Cl)SC2)cc1OC1CCCC1	/	/	i	16µM*	21µM*	?
O=C(c1ccc(Cl)cc1)N1CCC(C(=O)N2CCCc3ccccc32)CC1	-28	7	/	-6%	1%	/
CCC(=O)NCCn1ccc2ccccc21	-5	-140*	i	-8%	9%	i
Cc1cc(CN(C)C(=O)CC2C(=O)NCCN2Cc2ccc(-c3ccccc3)cc2)on1 (centres undefined)	-12	-13	i	3%	-4%	i
CCn1c(-c2cc(Br)ccc2O)n[nH]c1=S	10	8	i	-46%	14%	i
Cc1ccc(CNC(=O)c2cc(-c3ccccc3)nn2CC2CC(c3cccc([N+](=O)[O-])c3)=NO2)cc1 (centres undefined)	-13	6	i	-22%	-2%	i
O=C(C[C@H]1C/C=C\CC[C@H](Cc2ccc(F)cc2)C(=O)O[C@H](c2ccccc2)CNC1=O)N[C@H](CO)Cc1ccccc1	-33	-8	i	?	2%	i
Cn1nc(CC(=O)Nc2ccc3c(c2)OCCO3)c2ccccc2c1=O	-13	6	i	-4%	-3%	?
CSc1nc(N2CCOCC2)nc2ccc(C)cc12	4	-9	i	21µM*	?	i
CN(Cc1cccs1)c1ncnc2ccc(-c3ccc4cnn(C)c4c3)cc12	/	/	i	/	/	?
Cc1ccc(CNC(=O)CN2CCCN(Cc3ccc(F)cc3)S2(=O)=O)cc1	/	/	i	/	/	i
O=C(NC1CCCC1)c1cc(-c2ccccc2)nc2ccccc12	5	-2	?	6%	-1%	i
CCOc1cc(/C=N/NC(=O)N/N=C/c2ccc(O)c(OCC)c2)ccc1O	8	-3	i	?	?	6.5µM*
CCOc1ccccc1CN1CCN(Cc2[nH]c3ccccc3c2C)CC1CCO (centres undefined)	-74*	-18	?	10%	16%	i
Cc1cc(C)n(-c2ccn(Cc3ccc(Cl)cc3Cl)c(=O)n2)n1	-11	-5	7.3µM*	2%	-4%	i
O=C(O)CCN1C(=O)C2C3C=CC(C3)C2C1=O (centres undefined)	10	12	i	?	0%	i
CCCC(=O)N1CCN(Cc2nc3cc([N+](=O)[O-])ccc3n2C)CC1	-19	-13	i	6%	7.3µM*	i
CN(Cc1cccc2cnccc12)C(=O)CCc1nnc(CCc2ccccc2)o1	2	0	?	21%	2%	i
O=C(CN1CCN(Cc2ccccc2)CC1)Nc1ccc(Br)cc1	-84*	-33	i	-3%	11%	i
CC(C)(C)c1ccc(C(=O)N2CCN(CCNC(=O)C(=O)NCc3ccccc3)CC2)cc1	-1	4	7.3µM*	-1%	-3%	i
COc1cccc(OCCSc2nc3ccccc3n2CC(=O)N2CCOCC2)c1	/	/	i	/	/	i
Cc1cccc(NS(=O)(=O)c2ccc(NC(=O)CN(c3cc([N+](=O)[O-])ccc3C)S(C)(=O)=O)cc2)c1	-12	-11	i	?	18µM*	i
COC(C/C=C/[C@@H](O)COCc1ccccc1)OC	6	-11	?	-15%	6%	i
CS(=O)(=O)Nc1cccc(NC(=O)C2Cc3c(-c4cccc(F)c4)ccnc3O2)c1 (centres undefined)	/	/	?	/	/	6.5µM*
Fc1ccc(OCc2nc(-c3ccncc3)n[nH]2)cc1	-11	8	i	2%	-3%	i
